# Experimental data as given in ChEMBL document CHEMBL1201862, “PubChem BioAssay data set” (2004).
# The campaign covered roughly 400,000 compounds. About 2,100 (0.53%) were called active. Another 14% or so got no clear call; they are omitted. No rule for the calls is given here. Only a selection was taken, and actives are over-represented in it overall.
# Biological target: Ataxin-2 (Homo sapiens) (UniProt Q99700)
# Test: qHTS for Inhibitors of ATXN expression.
# Assay type: functional
# Ataxin-2 (Homo sapiens), sequence (Q99700 whole entry): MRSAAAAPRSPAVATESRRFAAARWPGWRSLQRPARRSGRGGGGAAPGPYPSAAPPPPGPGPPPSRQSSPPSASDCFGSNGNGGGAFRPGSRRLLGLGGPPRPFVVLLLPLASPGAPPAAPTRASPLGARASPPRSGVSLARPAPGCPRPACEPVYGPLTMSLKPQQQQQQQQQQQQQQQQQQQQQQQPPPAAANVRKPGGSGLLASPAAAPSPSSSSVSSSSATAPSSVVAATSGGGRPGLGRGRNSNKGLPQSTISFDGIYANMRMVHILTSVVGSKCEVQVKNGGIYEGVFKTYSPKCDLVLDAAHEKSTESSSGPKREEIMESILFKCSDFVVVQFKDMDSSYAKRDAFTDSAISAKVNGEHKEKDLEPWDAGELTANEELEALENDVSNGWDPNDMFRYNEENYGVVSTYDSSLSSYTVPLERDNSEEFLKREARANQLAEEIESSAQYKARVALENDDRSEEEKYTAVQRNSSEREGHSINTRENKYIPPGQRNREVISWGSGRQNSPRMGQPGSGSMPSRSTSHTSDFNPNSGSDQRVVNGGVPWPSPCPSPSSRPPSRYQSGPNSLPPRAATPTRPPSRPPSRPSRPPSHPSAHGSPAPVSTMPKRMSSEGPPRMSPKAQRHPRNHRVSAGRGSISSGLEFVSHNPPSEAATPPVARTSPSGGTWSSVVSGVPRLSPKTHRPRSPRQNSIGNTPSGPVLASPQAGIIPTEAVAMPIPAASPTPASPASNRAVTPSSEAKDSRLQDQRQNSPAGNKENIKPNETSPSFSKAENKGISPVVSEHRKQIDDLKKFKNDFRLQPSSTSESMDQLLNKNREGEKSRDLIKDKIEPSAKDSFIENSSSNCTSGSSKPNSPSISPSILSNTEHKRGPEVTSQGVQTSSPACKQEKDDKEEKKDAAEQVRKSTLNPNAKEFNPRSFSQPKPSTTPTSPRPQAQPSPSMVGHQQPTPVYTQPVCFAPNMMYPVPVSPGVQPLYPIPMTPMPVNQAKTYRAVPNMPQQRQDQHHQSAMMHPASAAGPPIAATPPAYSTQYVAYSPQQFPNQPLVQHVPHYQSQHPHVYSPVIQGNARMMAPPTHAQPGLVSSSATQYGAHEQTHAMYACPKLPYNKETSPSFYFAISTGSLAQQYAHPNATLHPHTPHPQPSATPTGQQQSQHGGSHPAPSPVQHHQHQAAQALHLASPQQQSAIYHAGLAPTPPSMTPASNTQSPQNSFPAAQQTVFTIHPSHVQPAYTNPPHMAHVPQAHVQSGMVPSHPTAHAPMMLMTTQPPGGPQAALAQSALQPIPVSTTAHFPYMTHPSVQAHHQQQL
row,SMILES,Potency
1,O=C(COc1ccc(Br)cc1)NNC(=O)c1ccc(-n2cncn2)c([N+](=O)[O-])c1,inactive
2,Nc1cccc2c1C(=O)N(C(=O)c1ccc(S(=O)(=O)N3CCCCCC3)cc1)C2=O,inactive
3,Cn1c(/C=C(\C#N)C(N)=S)ccc1-c1ccc(Br)cc1,11.2 µM (active)
4,COc1ccc(C(=O)NNC(=O)c2ccc3ccccc3n2)cc1,17.8 µM (active)
5,CCOC(=O)c1c(CSc2ccccc2)n(C)c2cc(Br)c(OCC(O)CNC(CO)(CO)CO)cc12 (stereo not drawn),25.1 µM (active)
6,COc1ccc2cc3cc(C(=O)Nc4ccccc4N4CCN(C)CC4)oc3nc2c1,39.8 µM (active)
7,Cc1sc(NC(=O)c2ccccc2)c(C(c2ccc(Cl)cc2)N2CCN(CCO)CC2)c1C (stereo not drawn),28.2 µM (active)
8,CCOC(=O)c1cc(-c2ccc3c(c2)OCO3)nc2onc(C)c12,inactive
9,N=c1c(C(=O)NC2CCCCC2)cc2c(=O)n3ccccc3nc2n1CC1CCCO1 (stereo not drawn),inactive
10,N#C/C(=N/Nc1ccc(OC(F)(F)F)cc1)C(N)=S,10 µM (active)
11,CC(C)N=C(S)NN=C1c2ccccc2-c2ccccc21,inactive
12,COc1ccccc1[C@H]1C(c2cccc(C)c2)=NN(c2ccccc2)[C@@H]1CO,inactive
13,CC(C)CCN1C(=O)C2(OCCCO2)c2cc(Cl)ccc21,inactive
14,Clc1ccc(-c2cn3nc4c(nc3n2)CCCC4)cc1,inactive
15,COc1cc(C(=O)NCC(c2ccco2)N2CCCC2)ccc1OCc1ccc(Cl)cc1Cl (stereo not drawn),35.5 µM (active)
16,OC[C@@H]1[C@@H](c2ccc(F)cc2)C(c2ccccc2)=NN1c1ccccc1,inactive
17,COCCn1c(-c2ccc(-c3ccc([N+](=O)[O-])cc3Br)o2)nc2c1c(=O)[nH]c(=O)n2CC(C)C,inactive
18,COc1cc2c(cc1NC(=O)C(Cl)Cl)-c1ccc(NC(=O)C(Cl)Cl)cc1C2,16.8 µM (active)
19,COc1ccccc1NC(=O)c1sc2nc(C)c(C(=O)Nc3ccc(C)cc3C)c(-c3cccs3)c2c1N,inactive
20,CCOC(=O)c1sc(NC(=O)c2ccoc2C)c(C(N)=O)c1C,inactive
21,CCN(CC)c1ccc2c(C)c(-c3ccc(N)cc3)c(=O)oc2c1,inactive
22,O=c1c2ccccc2[nH]c2ccc(F)cc12,inactive
23,Cc1c2ccccc2nc2ccccc12,inactive
24,C=CC[C@H](CC(=O)N[C@H](CO)Cc1ccccc1)C(=O)N[C@@H](COC(=O)[C@@H](CC=C)CC(=O)OC(C)(C)C)Cc1c[nH]c2ccccc12,25.1 µM (active)
25,CCS(=O)(=O)c1ccc2oc(SCC(=O)NCCc3ccccc3)nc2c1,inactive
26,CCCCNC(=O)CCN1N=C(c2ccccc2)CCC1=O,inactive

row,SMILES,Potency
1,CCCCN=C(S)NNc1c(Cl)cc(Cl)cc1Cl,inactive
2,Cc1ccc(-c2cc(C(=O)N3CCN(c4ncccn4)CC3)c3cc(Br)ccc3n2)o1,inactive
3,COC(c1ccccc1)(c1ccccc1)C(Oc1nc(C)cc(C)n1)C(=O)O (stereo not drawn),inactive
4,CN1/C(=C\C(=O)c2cccnc2)C(C)(C)c2ccccc21,inactive
5,CC(C)c1cccc(C(C)C)c1N=C(S)Nc1cccc(Cl)c1,inactive
6,COCCNS(=O)(=O)c1ccc2c3c(cccc13)C(=O)N2C,inactive
7,O=C(NNC(=O)c1csc(-c2cccs2)n1)c1ccc(Cl)cc1,22.4 µM (active)
8,O=C1c2cccc3c([N+](=O)[O-])ccc(c23)C(=O)N1Cc1cccnc1,inactive
9,N#Cc1cc2c(nc1SCC(=O)Nc1nccs1)CCCCC2,inactive
10,O=C1C=CC2(O[C@H](c3ccccc3)[C@@H](c3ccccc3)O2)[C@H](Sc2ccccc2O)C1,2 µM (active)
11,Oc1ccc(-c2nccc(-c3ccc(Cl)cc3)n2)cc1,inactive
12,C[C@H](c1ccccc1)N1C[C@@H](COCc2ccccc2)Oc2cc(N3CC[C@H](N(C)C)C3)ccc2S1(=O)=O,39.8 µM (active)
13,CCOC(=O)c1cc(C(=O)OCC)c2ccccn2c1=O,inactive
14,O=c1c(-c2nc3ccccc3s2)cccn1Cc1ccc(Cl)c(Cl)c1,inactive
15,Cc1ccccc1Nc1c(-c2ccc(N3CCOCC3)cc2)nc2cccc(C)n12,22.4 µM (active)
16,Nc1c(N(CCC2=CCCCC2)C(=O)COc2ccc(F)cc2)c(=O)[nH]c(=O)n1Cc1ccccc1,39.8 µM (active)
17,O=C(Nc1cc[n+](-c2nc3ccccc3nc2[N-]S(=O)(=O)c2ccccc2)cc1)c1cccs1,inactive
18,Cc1cccc(C2=NN(c3ccccc3)[C@H](CO)[C@H]2c2ccc(F)cc2)c1,inactive
19,CCOC(=O)Cc1c(C)c2ccc(N(CC)CC)cc2oc1=O,inactive
20,CCOC(=O)N1CCN(C(=O)c2cn(CC)c3ccc(S(=O)(=O)N4CCCCC4)cc3c2=O)CC1,inactive
21,CCOC(=O)/C=c1\s/c(=C\c2ccc3cc(OC)ccc3c2)c(=O)n1CC(=O)NCc1ccc2c(c1)OCO2,inactive
22,COn1c(C)c(C)c2c3nonc3ccc21,inactive
23,COc1ccc(N2C(=O)CC(NNc3ncc(Cl)cc3Cl)C2=O)cc1 (stereo not drawn),inactive
24,Cc1cc(=O)n2c(n1)SCOC2,inactive
25,CCn1ccnc1CN1CCc2c([nH]c3ccccc23)C1CC(C)C (stereo not drawn),inactive
26,CCOC(=O)c1cc2c(=O)n3ccccc3nc2n(C(C)C)/c1=N/C(=O)c1ccco1,inactive

row,SMILES,Potency
1,CCC(C)[C@H](N)C(=O)NC[C@H]1CC[C@H](C(=O)N[C@@H](Cc2ccccc2)C(=O)O)CC1 (stereo partly drawn),inactive
2,Cc1ccc2[nH]c(SCC(=O)c3ccc(O)cc3O)nc2c1,inactive
3,COc1cccc(-c2cnc3c(NC=O)cc(-c4ccc(N(C)C)cc4)cn23)c1,inactive
4,CCN1C(=O)/C(=C/C2=Cc3ccccc3OC2C)SC1=S (stereo not drawn),inactive
5,C=CCn1c2ccccc2c(=O)c2cc(C#CC[C@@H](C)O)ccc21,inactive
6,Cc1nonc1NC(=O)CSc1nc2ccccc2cc1C#N,inactive
7,O=C1CCC[C@@H]2C[C@@]3(C[C@@H]4CCN1[C@H]24)Nc1cc(Cl)c(Cl)cc1N=C3NCc1ccccc1,35.5 µM (active)
8,CC(C)c1ccc2c(c1)CCC1C(C)(CN)CCCC21C (stereo not drawn),39.8 µM (active)
9,O=C(Nc1ccccc1)N1CCN(C2c3ccccc3-c3ccccc32)CC1,inactive
10,C=C(C)COc1ccc(-c2[nH]nc(C)c2-c2ccc(Br)cc2)c(O)c1,25.1 µM (active)
11,C=COC(=O)c1sc2nc(C)cc(C)c2c1N,inactive
12,Cc1ccc(C(=O)O)cc1-c1ccc(/C=C2\SC(=O)N(CC(=O)Nc3ccccc3)C2=O)o1,inactive
13,COc1ccc(OC)c(NC(=O)CSc2c3c(nc4ccccc24)CCCC3)c1,39.8 µM (active)
14,COc1ccc(C(=O)O/N=C(\N)Cc2ccc(Cl)c(Cl)c2)cc1OC,28.2 µM (active)
15,CCCOc1cccc(C2c3c(oc4ccc(F)cc4c3=O)C(=O)N2CCCN2CCOCC2)c1 (stereo not drawn),inactive
16,CCCC(C)NC(=O)c1cc(S(=O)(=O)N2CCCCCC2)ccc1OC (stereo not drawn),inactive
17,O=C(OC1CCOC1=O)c1cc(-c2cccs2)nc2ccccc12 (stereo not drawn),inactive
18,CCOC(=O)c1cc2c(=O)n3ccccc3nc2n(Cc2ccco2)/c1=N\C(=O)c1ccc(C)c(C)c1,inactive
19,CCOC(=O)C(C)(C)N(Cc1cccc(C)c1)S(=O)(=O)c1ccc(Cl)c([N+](=O)[O-])c1,39.8 µM (active)
20,Cc1cc(-c2nnc3n2N=C(c2ccccc2)CS3)[nH]n1,inactive
21,COc1ccc(-c2cc(C(F)(F)F)n3ncc(C(=O)N4CCc5ccccc5C4)c3n2)cc1,inactive
22,CC1CCCN(C(=S)SCC(=O)c2cc(Br)cc(Br)c2O)C1 (stereo not drawn),inactive
23,COc1ccc2sc(-c3ccccc3OC)c(-c3ccc(OCCN(C)C)cc3)c2c1,39.8 µM (active)
24,COc1ccccc1NS(=O)(=O)c1cccc(NC(=O)c2[nH]c(C)c(C(C)=O)c2C)c1,inactive
25,CC1=C(C(=O)OC(C)C)C(c2ccc(Cl)cc2)n2c(s/c(=C\c3ccc(OCC(=O)O)cc3)c2=O)=N1 (stereo not drawn),inactive
26,COc1cccc(/C=C2\SC(=S)N(CCC(=O)NNC(=O)c3ccccc3OC)C2=O)c1,inactive

row,SMILES,Potency
1,CCC(=O)c1ccc(/C=C/c2nc3ccccc3n2C)o1,inactive
2,COc1ccc(Cc2noc(CN(C)CCN3CCc4ccccc4C3)n2)cc1OC,inactive
3,COc1cccc(C2C3=C(O)CC(C)(C)CC3=NC(C)=C2C(=O)Nc2nc3ccccc3s2)c1OC (stereo not drawn),inactive
4,C=CCC[C@@H](Cc1ccc(F)cc1)C(=O)OC[C@H](C)NC(=O)[C@H](CC=C)CC(=O)N(CCO)Cc1ccccc1,28.2 µM (active)
5,COc1cccc(-c2ccc3c(N)c(C(=O)Nc4cc(F)ccc4F)sc3n2)c1,inactive
6,CCOC(=O)c1c(NC(=O)C(C)Sc2c[nH]c3ccccc23)sc2c1CCC2 (stereo not drawn),3.16 µM (active)
7,CCOc1ccc(-c2csc(/C(C#N)=C\c3ccc(O)c([N+](=O)[O-])c3)n2)cc1,8.91 µM (active)
8,CCOc1cccc2sc(N(CCCN(C)C)C(=O)c3ccc(S(=O)(=O)N(C)Cc4ccccc4)cc3)nc12,39.8 µM (active)
9,O=C(c1cccs1)N1CCN(C(=O)c2cccs2)C1=S,39.8 µM (active)
10,Nc1nc(N)c2nc(-c3ccccc3)c(N)nc2n1,inactive
11,CCN1CCN(c2cc(C)c3cc(NC(S)=NCCCN4CCc5ccccc5C4)ccc3n2)CC1,25.1 µM (active)
12,CC(C)(C)c1nc(SCC(=O)NCc2cccs2)c2ccccc2n1,inactive
13,Cc1ccc(S(=O)(=O)Oc2ccc(C3C4=C(CCCC4=O)N(CCC(=O)O)C4=C3C(=O)CCC4)cc2Cl)cc1,inactive
14,CC(C)CC(N)c1csc(NC(=O)c2cc(C(C)(C)C)nn2Cc2ccccc2)n1 (stereo not drawn),31.6 µM (active)
15,O=C1C(Br)=Cc2cccc3cccc1c23,inactive
16,O=C(COc1ccccc1F)NCc1ccc(-n2cccc2)cc1,inactive
17,CCOc1ccc2nc3sc(C(=O)N4CCOCC4)c(N)c3cc2c1,inactive
18,CCOC(=O)C1(Cc2ccccc2C(F)(F)F)CCN(CC(O)CO)CC1 (stereo not drawn),inactive
19,O=C(NCc1ccccc1Cl)c1ccc2c(=O)n(CC3CCCO3)c(=S)[nH]c2c1 (stereo not drawn),inactive
20,CC1CCC(NC(=O)CN2C(=O)C3CC=CCC3C2=O)CC1 (stereo not drawn),inactive
21,COCc1cc(C)nc2sc(C(=O)Nc3ccccc3OC)c(N)c12,inactive
22,COc1ccc(-c2nc3c4ccccc4ccn3c2Cc2ccccc2)cc1OC,39.8 µM (active)
23,COc1ccc2c(Sc3ccccc3)c(C(=O)N3CCC(C)CC3)[nH]c2c1,39.8 µM (active)
24,O=C(NNC(=O)c1cc2cc(Br)ccc2oc1=O)c1ccc(O)cc1O,inactive
25,COC(=O)c1ccc(NC(=O)CS(=O)(=O)c2ccccc2)cc1,inactive
